{
  "source": "PubChem BioAssay (Tox21)",
  "note": "Inconclusive results are not listed. Unmarked numbers belong to inactive results. Active and inactive are the calls of the source. The call rests on the fitted dose curve. On the % scale 0 is the no-effect control and ±100 the full control effect.",
  "data": [
    {"target": "Beta-2 adrenergic receptor (Homo sapiens) (UniProt P07550)", "sequence (P07550 whole entry, looked up)": "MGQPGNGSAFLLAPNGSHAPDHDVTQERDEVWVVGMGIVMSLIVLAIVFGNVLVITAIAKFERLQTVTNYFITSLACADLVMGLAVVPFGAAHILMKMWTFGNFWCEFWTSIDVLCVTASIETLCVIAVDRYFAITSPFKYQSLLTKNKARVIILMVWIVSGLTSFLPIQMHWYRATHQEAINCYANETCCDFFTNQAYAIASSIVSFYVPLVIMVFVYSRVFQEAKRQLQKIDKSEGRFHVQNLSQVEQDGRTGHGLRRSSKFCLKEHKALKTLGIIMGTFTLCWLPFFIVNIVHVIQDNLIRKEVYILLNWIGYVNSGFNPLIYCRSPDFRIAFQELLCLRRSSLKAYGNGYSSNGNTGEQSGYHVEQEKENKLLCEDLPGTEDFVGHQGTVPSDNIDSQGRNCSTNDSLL", "test": "Adrenergic beta2 receptor (ADRB2) small molecule antagonists, cell-based qHTS assay (AID 1963592); further: nearly all actives have a fitted effect of over 50% in size", "conditions": "CHO-ADRB2 cells, isoproterenol-stimulated cAMP HTRF ratio, 0.5 h; series mostly up to 92.4 µM; activity change, negative = inhibition: at the top concentration", "description": "U.S. Tox21 Program National Center for Advancing Translational Sciences [NCATS] Division of Preclinical Innovation [DPI] U.S. Environmental Protection Agency [EPA] National Institutes of Environmental Health Sciences [NIEHS] National Toxicology Program [NTP] U.S. Food and Drug Administration [FDA] Tox21 Assay Overview: Beta adrenergic receptors (Beta-ARs) belong to the G-protein coupled receptor (GPCR) superfamily, includes three subtypes - beta1, beta2, and beta3. Beta1-AR is the predominant receptor subtype expressed in the heart, and beta2-AR is expressed in the kidney, lung, blood vessel and in the heart, and beta3 is found in the adipocytes. Beta1 and 2 ARs couple to Gs protein and elevate cyclic adenosine mono phosphate (cAMP), which activates protein kinase A and leads to the downstream signaling responsible for the physiological actions. Beta-AR agonists or antagonists are the most prescribed therapeutic agents for heart failure and asthma, and these were one of the first target receptors for the rational drug design. Tox21 10K compound library was screened using the cAMP-Gs dynamic assay (Cisbio Bioassays, Shelton, CT) to identify agonists/antagonists of the Gs-coupled human adrenergic, beta2 receptor (ADRB2) in the CHO-ADRB2 cell line (Codex BioSolutions, Inc. Gaithersburg, MD), which stably over-expresses ADRB2. The principle of cAMP-Gs dynamic assay is based on HTRF technology, which facilitates the fluorescence resonance energy transfer (FRET) between donor Europium cryptate and acceptor d2-labeled cAMP. The cAMP generated within cells competes with the red acceptor, d2-labled cAMP, for binding to the monoclonal anti-cAMP-cryptate (Europium donor). An increase in intracellular cAMP leads to the disruption of FRET signal, and the signal is inversely proportional to the cAMP concentration. Propranolol HCl (Sigma-Aldrich, St. Louis, MO) was used as a positive control in the screening.\nTox21 Assay Protocol Summary: CHO-ADRB2 cells were dispensed at 1,000/well in 4uL assay medium into white/solid 1536-well plates (Greiner Bio-One North America Inc., Monroe, NC) using a Multidrop Combi dispenser (ThermoFisher Scientific, Waltham, MA). The assay plates were incubated at 37C and 5% CO2 for an overnight (18-20hr). Then positive control and test compounds dissolved in DMSO were transferred to the assay plates at 23nL using a Pintool station (Wako, San Diego, CA). Following the compound and positive control transfer, 1uL agonist-stimulation mix containing 1nM Isoproterenol HCl, 100uM IBMX and 25uM Ro-20-1724 was added to each well of the assay plates using BioRAPTR Flying Reagent Dispenser (FRD, Beckman Coulter, Brea, CA). The assay plates were incubated at room temperature for 0.5hr. Then 2.5ul each d2-labled cAMP and anti-cAMP-cryptate solutions were added separately to each well of the assay plates using an FRD and the assay plates were incubated at room temperature for 1hr. The fluorescence signal was measured at two different wavelengths (665nm and 615nm) using an Envision plate reader (Perkin Elmer, Shelton, CT). Data were expressed as the ratio of 665 nm/615 nm.", "values": [
      {"compound": "CC(=O)CC(N)=O", "activity change, negative = inhibition": "3.98%"},
      {"compound": "NCCO", "activity change, negative = inhibition": "-0.911%"},
      {"compound": "O=Cc1ccc(Cl)c(Cl)c1", "activity change, negative = inhibition": "3.48%"},
      {"compound": "COc1cc(C)c(Cc2cnc(N)nc2N)cc1OC", "activity change, negative = inhibition": "-1.25% [at 42.5 µM]"},
      {"compound": "CC(=O)CCC(C)C", "activity change, negative = inhibition": "11.2%"},
      {"compound": "C=C(C)C(=O)NCCCN(C)C", "activity change, negative = inhibition": "5.25%"},
      {"compound": "CCCCC(C)C(=O)O", "note": "(stereo not given)", "activity change, negative = inhibition": "5.63%"},
      {"compound": "CC1(C)[C@H]2CC[C@]1(C)[C@H](O)C2", "activity change, negative = inhibition": "3.69%"},
      {"compound": "C=C[Si](OC(=C)C)(OC(=C)C)OC(=C)C", "activity change, negative = inhibition": "-7.08%"},
      {"compound": "CCCCCCCCCCCC[N+](C)(C)CCCS(=O)(=O)[O-]", "activity change, negative = inhibition": "-9.59%"},
      {"compound": "O=Cc1ccc(F)cc1", "activity change, negative = inhibition": "1.06%"},
      {"compound": "CC(C)c1ccc(C=O)cc1", "activity change, negative = inhibition": "-9.51%"},
      {"compound": "OCC(CO)N[C@H]1C[C@](O)(CO)[C@@H](O)[C@H](O)[C@H]1O", "activity change, negative = inhibition": "-5.57% [at 42.5 µM]"},
      {"compound": "CCOC(=O)C(C)C(C)=O", "note": "(stereo not given)", "activity change, negative = inhibition": "-11.2%"},
      {"compound": "CCC(C)CO", "note": "(stereo not given)", "Potency": "inactive"},
      {"compound": "C[N+](C)(C)CC(O)CCl", "note": "(stereo not given)", "activity change, negative = inhibition": "1.71%"},
      {"compound": "C(/C=C/C=C/Nc1ccccc1)=Nc1ccccc1", "activity change, negative = inhibition": "3.56%"},
      {"compound": "CC(=O)O[C@H]1C[C@@H]2CC[C@@]1(C)C2(C)C", "activity change, negative = inhibition": "-10.9%"},
      {"compound": "CCCCCCCCSCC", "activity change, negative = inhibition": "-5.58%"},
      {"compound": "Cc1ccc(Nc2ccc(O)c3c2C(=O)c2ccccc2C3=O)cc1", "activity change, negative = inhibition": "2.82%"},
      {"compound": "CN(C)/N=N/c1nc[nH]c1C(N)=O", "Potency": "inactive"},
      {"compound": "CCC1COC(=O)O1", "note": "(stereo not given)", "activity change, negative = inhibition": "0.441%"},
      {"compound": "CC(=O)NCCO", "activity change, negative = inhibition": "1.17%"},
      {"compound": "C[C@@H]1O[C@@H](OC[C@H]2O[C@@H](Oc3c(-c4ccc(O)c(O)c4)oc4cc(O)cc(O)c4c3=O)[C@H](O)[C@@H](O)[C@@H]2O)[C@H](O)[C@H](O)[C@H]1O", "Potency": "inactive"},
      {"compound": "O=C(O)C1CCC(C(=O)O)CC1", "note": "(stereo not given)", "activity change, negative = inhibition": "-27%"},
      {"compound": "CC1CCC(C(C)(C)S)C(=O)C1", "note": "(stereo not given)", "activity change, negative = inhibition": "5.95%"},
      {"compound": "O=C1CC2CC1C1CCCC21", "note": "(stereo not given)", "activity change, negative = inhibition": "1.6%"},
      {"compound": "NC(=O)Nc1ccccc1", "activity change, negative = inhibition": "-0.333%"},
      {"compound": "COc1ccc2nc(N)sc2c1", "Potency": "inactive"},
      {"compound": "CC(C)(C)c1cc(C(C)(C)C)c(O)c(C(C)(C)C)c1", "Potency": "inactive"},
      {"compound": "CCCCc1ccc2cccc(S(=O)(=O)O)c2c1", "activity change, negative = inhibition": "-4.02%"},
      {"compound": "OCC1(CO)COCOC1", "activity change, negative = inhibition": "11.8%"},
      {"compound": "NC/C=C/C(=O)O", "activity change, negative = inhibition": "0.197% [at 42.5 µM]"},
      {"compound": "CO[C@@H]1[C@@H](O[C@@H]2O[C@H](C)[C@@H](O[C@H]3C[C@@](C)(O)[C@@H](O)[C@H](C)O3)[C@H](N(C)C)[C@H]2O)[C@@H](CC=O)C[C@@H](C)[C@@H](O[C@@H]2CC[C@H](N(C)C)[C@@H](C)O2)/C=C/C=C/C[C@@H](C)OC(=O)C[C@H]1OC(C)=O", "activity change, negative = inhibition": "1.06% [at 42.5 µM]"},
      {"compound": "Cc1cncc(C)c1", "activity change, negative = inhibition": "7.72%"},
      {"compound": "NS(=O)(=O)c1cc2c(cc1C(F)(F)F)NC(Cc1ccccc1)NS2(=O)=O", "note": "(stereo not given)", "activity change, negative = inhibition": "22.7% [at 42.5 µM]"},
      {"compound": "Clc1ccc2c(Cl)ccnc2c1", "activity change, negative = inhibition": "-10.8%"},
      {"compound": "CCc1c(Br)c(Br)c(Br)c(Br)c1Br", "activity change, negative = inhibition": "-6.07%"},
      {"compound": "CCCCCCCC(=O)OCCCCCC", "activity change, negative = inhibition": "9.54%"},
      {"compound": "COc1cccc(Br)c1", "activity change, negative = inhibition": "14.2%"}
    ]}
  ]
}
